Six1-Eya2 blk – Six1/Eya2 interaction inhibition | Q15475+O00167 | AlphaScreen GST-Six1/His-Eya2 binding, biochemical; active compounds read low | activity change, % (no concentration beside the values) | 360,000 tested, 0.56% active; in the data active means activity change below about -65%; inconclusive means mostly about -30% to -63%
Target sequence (O00167 whole entry, looked up): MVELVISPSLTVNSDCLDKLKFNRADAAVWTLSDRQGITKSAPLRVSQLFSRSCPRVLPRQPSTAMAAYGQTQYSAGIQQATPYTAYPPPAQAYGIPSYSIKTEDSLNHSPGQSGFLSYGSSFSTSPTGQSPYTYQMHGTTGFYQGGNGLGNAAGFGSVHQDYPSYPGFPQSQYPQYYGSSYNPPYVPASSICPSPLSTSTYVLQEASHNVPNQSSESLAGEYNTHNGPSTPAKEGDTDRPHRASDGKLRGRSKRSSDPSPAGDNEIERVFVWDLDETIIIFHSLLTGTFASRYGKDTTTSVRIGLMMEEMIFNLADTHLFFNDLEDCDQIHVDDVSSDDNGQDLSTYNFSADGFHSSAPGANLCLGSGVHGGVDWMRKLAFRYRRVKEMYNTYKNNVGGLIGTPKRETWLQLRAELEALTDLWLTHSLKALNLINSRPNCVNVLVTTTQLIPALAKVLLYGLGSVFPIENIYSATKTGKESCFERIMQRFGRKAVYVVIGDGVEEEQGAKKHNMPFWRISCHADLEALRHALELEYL
Target sequence (Q15475 whole entry, looked up): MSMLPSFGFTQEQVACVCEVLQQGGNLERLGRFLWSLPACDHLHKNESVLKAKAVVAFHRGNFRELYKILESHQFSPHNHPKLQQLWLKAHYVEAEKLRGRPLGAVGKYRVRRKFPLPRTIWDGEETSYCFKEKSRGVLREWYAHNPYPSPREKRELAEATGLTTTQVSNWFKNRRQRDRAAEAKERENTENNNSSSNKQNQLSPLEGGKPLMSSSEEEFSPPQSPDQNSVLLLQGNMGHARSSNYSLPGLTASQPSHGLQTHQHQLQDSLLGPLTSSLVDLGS
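AlphaScreen luminescence read after one hour at 37 °C in darkness. Pin-transferred compounds met GST-Six1 and His-Eya2 protein (5X stock 250 nM/500 nM) plus glutathione donor and Ni-chelate acceptor beads (5X, 50 ug/mL).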
TDP1 inh – inhibitors of human tyrosyl-DNA phosphodiesterase TDP1; recombinant TDP1, AlphaScreen DNA substrate cleavage; Potency, µM (titrated, usually from 130 µM), for inactives: at the top dose activity change, negative = inhibition, usual class: inhibitors; 350,000 tested, 0.28% active; AID 485290; further: potency means the concentration at half of the fitted maximal effect; nearly all actives have a fitted effect of over 40% in size
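AlphaScreen read-out: signal falls as enzyme removes the 3' tyrosine-FITC from a 5'-biotinylated DNA oligo (15 nM, 5 min, RT). Enzyme was E. coli-made recombinant Tdp1 at 1 nM, exposed to compound for 15 min beforehand; beads 10 ug/ml, 10 min.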
TDP1 cell CPT – DT40-hTDP1 cell growth loss with CPT. chicken DT40 Tdp1-/-;hTDP1 cells + 20 nM CPT, ATP luminescence, 48 h. Potency, µM (doses to about 46.2 µM), for inactives: at the highest dose activity change, negative = growth inhibition, actives largely listed as inhibitors. 420,000 tested, 12% active; further: potency means the concentration at half of the fitted maximal effect; nearly all actives have a fitted effect of over 55% in size
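Chicken DT40 Tdp1-/- cells complemented with human TDP1, 400 cells/well, exposed to compounds plus 20 nM camptothecin for at least 48 h at 37 C; viability read as ATP content by CellTiter-Glo luminescence.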
TDP1 cell noCPT – qHTS for Inhibitors of human tyrosyl-DNA phosphodiesterase 1 (TDP1): qHTS in cells in absence of CPT; 420,000 tested, 15% active; DT40 Tdp1-/- hTDP1 cells, no CPT, ATP luminescence, 48 h; Potency, µM (doses to about 46.2 µM), for inactives: at the top dose activity change, negative = growth inhibition, actives largely listed as inhibitors; AID 686978, 2013; further: potency means the concentration at half of the fitted maximal effect; nearly all actives have a fitted effect of over 55% in size
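A cellular qHTS used chicken DT40 cells lacking endogenous Tdp1 but carrying stably transfected human TDP1. Compounds were applied without camptothecin, and cell growth kinetics were judged by ATP-dependent luminescence after ≥48 hr.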
IL1B secr inh – blocks inflammasome-driven IL-1 beta release. THP-1 LPS/ATP IL-1B secretion, AlphaLISA, 16 h; active compounds read low. activity change, % at 57.5 µM. 360,000 tested, 4.7% active. AID 743279; in the data active means activity change below about -50%; inconclusive means mostly about -30% to -49%
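THP-1 cells pretreated 1 hr with compounds (up to 57.5 uM final), then stimulated with LPS (250 ng/mL final) plus ATP (1.25 mM final); secreted IL-1B measured by AlphaLISA after 16 hr, decreased signal indicating inhibition.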
CtBP-E1A blk – CtBP/E1A binding inhibition; AlphaScreen GST-E1A/His-CtBP binding, 1536-well; active compounds read low; activity change, % (no concentration beside the values); 340,000 tested, 0.49% active; in the data active means activity change below about -65%; inconclusive means mostly about -30% to -63%
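GST-E1A and His-tagged CtBP (125 nM each as 5X stock) were preincubated with pin-transferred compound for 2 h at 37 °C in the dark, then glutathione donor and nickel acceptor beads were added for 1 h before AlphaScreen reading.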
Numbers without * were called inactive; ? = inconclusive; / = not tested or not shown; [ ] = remark or other dose. Shown are actives, neighbours in structure and some others; about 18% of the full set was active somewhere. Unless noted, the call rests on the fitted dose curve; in most records, active means well fitted curve in the direction sought with a large enough effect; inconclusive means small, poorly fitted or top-dose-only effect, or another doubt; inactive means no such curve, though single readings can be large; an effect the other way counts as inactive or inconclusive. On the % scale 0 is the no-effect control and ±100 the full control effect.

SMILES | Six1-Eya2 blk | TDP1 inh | TDP1 cell CPT | TDP1 cell noCPT | IL1B secr inh | CtBP-E1A blk
Cc1cc(C)c(Cn2c(C(=O)O)c(C=O)c3ccccc32)c(C)c1 | -3 | 0% | 7% | 6% | 40 | -6
C=C[C@H](Cc1ccccc1)N(Cc1ccccc1)S(=O)(=O)N(Cc1ccccc1)[C@H](C=C)Cc1ccccc1 | 5 | 1% | ? | 13µM* | 44 | 1
Cc1ccc2[nH]c(C)c(CCNCc3ccco3)c2c1 | -15 | 3% | ? | ? | -24 | /
CCC(=NC(C)c1ccccc1)c1c(O)n(C)c(=O)n(C)c1=O (centres undefined) | 1 | 6% | 21µM* | 7.3µM* | -26 | -3
CC(C)C(=O)Nc1ccc(C(=O)NCc2cccnc2)cc1 | 4 | 5% | ? | ? | 18 | -1
O=C1NC(=O)C2(Cc3ccccc3N3CCCC32)C(=O)N1Cc1ccccc1 (centres undefined) | -1 | 0% | ? | 23µM* | 19 | 6
C[N+](C)(C)CC1CCCC(C[N+](C)(C)C)C1=O (centres undefined) | -2 | / | 0.041µM* | 0.058µM* | -23 | 1
COC(=O)C1=C(c2cccc(NC(C)=O)c2)C[C@@H]2CC[C@H]1N2C | -5 | -1% | -1% | -7% | 4 | 7
O=C1NCN(c2ccccc2)C12CCN(C(CCc1ccccc1)c1nnnn1C1CCCC1)CC2 (centres undefined) | -10 | / | ? | ? | ? | -10
COc1ccc(CN2C(=O)NC(=O)/C(=C\c3ccco3)C2=O)cc1 | -20 | / | ? | ? | -9 | -6
COC(=O)C1=C(c2cc3ccccc3s2)C[C@@H]2CC[C@H]1N2C(=O)N1CCCC1 | -1 | / | 4.6µM* | / | 0 | 4
O=c1[nH]/c(=C\c2ccc(N(CCCl)CCCl)cc2)c(=O)[nH]/c1=C\c1ccc(N(CCCl)CCCl)cc1 | / | / | 3.2µM* | ? | / | /
O=C(NCCc1ccccc1)c1ccc(CSc2nc3cccnc3n2Cc2ccc(F)cc2)cc1 | / | -2% | ? | 15µM* | / | /
COC(=O)C1=C(c2cccc(OCc3ccccc3)c2)C[C@@H]2CC[C@H]1N2C(=O)NCc1ccccc1C(F)(F)F | 0 | 0% | 21µM* | 23µM* | -11 | -26
CNC(=O)Oc1ccc2ncccc2c1 | 1 | -3% | ? | ? | 42 | 24
COc1ccc(CCNC(=O)c2c(N)n(CCN3CCOCC3)c3nc4ccccc4nc23)cc1OC | 9 | 2% | 15µM* | 13µM* | ? | 14
CN[C@@H]1C[C@H](c2ccc(Cl)c(Cl)c2)c2ccccc21 | / | 8% | 8.4µM* | 9.4µM* | / | /
CN(C)c1ccc(/C=C/c2ccnc3c(O)cccc23)cc1 | / | / | -98% | 10µM* | / | /
Cc1ccc(-c2nn3c(=O)cc(CN4CCN(C(=O)COc5ccc(C)c(C)c5)CC4)nc3s2)cc1 | / | 3% | ? | ? | / | /
CCOC(=O)[C@]12Cc3c(cc(OC)c(OC)c3OC)[C@H]1N(C(C)C)C(=O)c1ccccc12 | 1 | / | 23µM* | 15µM* | -114* | 3
NCCc1c[nH]c2ccccc12 | -7 | 9%[56.1 µM] | ? | -28% | -13 | -7
Cc1ccc(/C=C2\C(=O)NC(=S)N(c3ccc(F)cc3)C2=O)o1 | 6 | / | 7.3µM* | 15µM* | 3 | /
CC(=O)OC(C)(C)/C=C/C(=O)C(C)(O)C1[C@H](O)C[C@@]2(C)C3CC=C4C(CC[C@@H](O)C4(C)C)[C@]3(CO)C(=O)C[C@]12C (some centres undefined) | -1 | / | 0.018µM* | 0.01µM* | -98* | 4
ClCCN(CCCl)c1ccc(C=Cc2ccncn2)cc1 | 55 | / | 6.5µM* | 9.2µM* | ? | 48
COc1ccc(CC(=O)N(C)C2CCCN(Cc3ccccc3F)C2)cc1OC (centres undefined) | 1 | / | 2% | 4% | -6 | -14
SMILES | Six1-Eya2 blk | TDP1 inh | TDP1 cell CPT | TDP1 cell noCPT | IL1B secr inh | CtBP-E1A blk
CC(C)c1ccc(Cc2cnc(NC(=O)c3ccc4c(c3)CC(c3ccccc3)OC4=O)s2)cc1 (centres undefined) | / | 4% | 23µM* | 18µM* | / | /
COc1ccc(C(=O)Cn2c(NCCCl)nc3ccccc32)cc1 | 1 | 8% | 21µM* | -26% | -2 | 7
Cc1cccc(N2C(=O)CSC23C(=O)N(CC(=O)Nc2cccc(Cl)c2)c2ccccc23)c1 (centres undefined) | / | 6% | 23µM* | 16µM* | / | /
OCC1OC(n2cnc3c(Cl)ncnc32)C(O)C1O (centres undefined) | / | 4% | 9.2µM* | 4.6µM* | / | /
O=C1/C(=C\c2ccccc2)C[C@@]2(O)[C@H]3Cc4ccc(O)c5c4[C@@]2(CCN3CC2CC2)[C@@H]1O5 | / | 13% | 2.4µM* | 2.7µM* | / | /
CSc1ncc(Br)c(N2CC2)n1 | -4 | / | 6% | -4% | 22 | -1
C=CCn1c(O)c(Cc2ccc(OCC)cc2)c(=O)[nH]c1=O | 4 | / | 24% | 0% | 9 | -4
C[C@@H]1CN([C@@H](C)CO)C(=O)c2cccc(NC(=O)c3ccncc3)c2O[C@@H]1CN(C)Cc1ccc(-c2ccccc2)cc1 | 12 | 6% | ? | ? | ? | 20
COC(=O)C1=C(c2ccc(C(C)=O)cc2)C[C@@H]2CC[C@H]1N2C(=O)N1CCC(C)CC1 | 6 | 1% | 18µM* | 21µM* | -1 | -20
Cc1ccsc1C(=O)C1CCCN(Cc2cc3ccccc3o2)C1 (centres undefined) | -10 | 6% | ? | ? | 11 | -9
CN1CCN(c2ncnc3nc[nH]c23)CC1 | -4 | 6% | -2% | 15% | -2 | 9
COC1=C(OC)[C@]23CCc4ccc(OC)c(OC)c4[C@]2(CCN3C)CC1=O | -4 | 1% | -22% | -3% | 50 | -25
Cc1nc2ccccc2c(=O)n1-c1cccc(O)c1 | 9 | 7% | -18% | -17% | 34 | -1
C[C@H]1CN([C@@H](C)CO)C(=O)CCCn2nncc2CO[C@H]1CN(C)C(=O)Oc1ccc2ccccc2c1 | 13 | / | 16µM* | 9.2µM* | 24 | -23
CC(=O)OC(C)(C)/C=C/C(=O)C(C)(O)C1C(O)CC2(C)C3CC=C4C(CC(O)C(=O)C4(C)C)C3(C)C(=O)CC12C (centres undefined) | -1 | / | 0.026µM* | 0.016µM* | -99* | 6
C[C@]12CCC3C(CC[C@H]4C[C@H](O)CC[C@]34C)C1[C@@H](O)[C@@H](O)[C@@H]2O (some centres undefined) | -3 | 1% | 11% | -9% | 6 | 2
COC(=O)C1=C(c2cc3ccccc3s2)C[C@@H]2CC[C@H]1N2C(=O)N1CCOCC1 | -13 | / | 9.2µM* | 7.3µM* | 30 | /
